Measured values from PubChem BioAssay (EPA / NIEHS).
Records with an inconclusive call do not appear. Active and inactive are the calls of the source. How the source made its calls, unless noted: active means hit-call score of the fitted dose curve at least 0.9, where 1 is the maximum; inactive means score below 0.9.

Key:
[1] = CCTE_Harrill_HTTr_Viability_PRF_DMEM_6hr: (Pilot) CCTE's 6-hour Cell Viability Assessment for the High-Throughput Transcriptomics (HTTr) Platform, in MCF-7 cells cultured phenol red-free DMEM + 10% charcoal-stripped fetal bovine serum, Harrill Lab (AID 2283976)
Excerpt: (§1) This is a cell-based assay that evaluates cell viability using high content imaging to evaluate membrane integrity using propidium iodide dye exclusion in a 384 well format.One of seven assay components measured from the CCTE_Harrill_HTTr_Viability assay. This was part of a pilot experiment. This is a cell-based assay that evaluates cell viability in MCF-7 cells cultured in phenol red-free DMEM + 10% charcoal-stripped fetal bovine serum. High content imaging is used to evaluate membrane integrity using propidium iodide dye exclusion. Measurements are taken at 6 hours after chemical dosing in 384-well format.The assay component endpoint CCTE_Harrill_HTTr_Viability_PRF_DMEM_6hr was analyzed with bidirectional fitting relation to DMSO as the negative control and baseline of activity. Using a type of viability reporter to understand changes in cytotoxicity, gain-of-signal activity can be used to evaluate membrane integrity using propidium iodide dye exclusion. To generalize the intended target to other relatable targets, this assay endpoint is annotated to cell cycle, where the subfamily is cytotoxicity.
(§2) Chemicals were tested in MCF7 cells in an eight point dilution series with a six hour exposure duration.

[2] = CCTE_Harrill_HTTr_Viability_PRF_DMEM_12hr: (Pilot) CCTE's 12-hour Cell Viability Assessment for the High-Throughput Transcriptomics (HTTr) Platform, in MCF-7 cells cultured in phenol red-free DMEM + 10% charcoal-stripped fetal bovine serum, Harrill Lab (AID 2283977)
In short: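 MCF-7 cells in phenol red-free DMEM with 10% charcoal-stripped FBS exposed 12 hours to an eight-point dilution series. Viability assessed by high-content imaging of propidium iodide exclusion; bidirectional fit versus DMSO.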

[3] = CCTE_Harrill_HTTr_Viability_PRF_DMEM_24hr: (Pilot) CCTE's 24-hour Cell Viability Assessment for the High-Throughput Transcriptomics (HTTr) Platform, in MCF-7 cells cultured in phenol red-free DMEM + 10% charcoal-stripped fetal bovine serum, Harrill Lab (AID 2283980)
Excerpt: as §1, with “24” for “6”, “CCTE_Harrill_HTTr_Viability_PRF_DMEM_24hr” for “CCTE_Harrill_HTTr_Viability_PRF_DMEM_6hr”
Chemicals were tested in MCF7 cells in an eight point dilution series with a twenty-four hour exposure duration.

[4] = CCTE_Harrill_HTTr_Apoptosis_DMEM_6hr: (Pilot) CCTE's 6-hour Apoptosis Assessment for the High-Throughput Transcriptomics (HTTr) Platform, in MCF-7 cells cultured in DMEM + 10% fetal bovine serum, Harrill Lab (AID 2283981)
Excerpt: This is a cell-based assay that evaluates apoptosis using high content imaging to evaluate activation of caspase-3/7 using the CellEvent Caspase 3/7 Green detection reagent in 384-well format.One of seven assay components measured from the CCTE_Harrill_HTTr_Apoptosis assay. This was part of a pilot experiment. This is a cell-based assay that evaluates apoptosis in MCF-7 cells cultured in DMEM + 10% fetal bovine serum. High content imaging is used to evaluate activation of caspase-3/7 using the CellEvent Caspase 3/7 Green detection reagent. Measurements are taken at 6 hours after chemical dosing in 384-well format.The assay component endpoint CCTE_Harrill_HTTr_Apoptosis_DMEM_6hr was analyzed with bidirectional fitting relation to DMSO as the negative control and baseline of activity. Using a type of viability reporter, gain-of-signal activity can be used to evaluate activation of caspase-3/7 using the CellEvent Caspase 3/7 Green detection reagent to understand changes in apoptosis. To generalize the intended target to other relatable targets, this assay endpoint is annotated to cell cycle, where the subfamily is apoptosis.
as §2

[5] = CCTE_Harrill_HTTr_Apoptosis_DMEM_12hr: (Pilot) CCTE's 12-hour Apoptosis Assessment for the High-Throughput Transcriptomics (HTTr) Platform, in MCF-7 cells cultured in DMEM + 10% fetal bovine serum, Harrill Lab (AID 2283982)
In short: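 MCF-7 cells in DMEM + 10% FBS, exposed 12 h to an eight-point dilution series; caspase-3/7 activation imaged with CellEvent Green. Bidirectional fit versus DMSO.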

[6] = CCTE_Harrill_HTTr_Apoptosis_DMEM_24hr: (Pilot) CCTE's 24-hour Apoptosis Assessment for the High-Throughput Transcriptomics (HTTr) Platform, in MCF-7 cells cultured in DMEM + 10% fetal bovine serum, Harrill Lab (AID 2283983)
In short: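 MCF-7 cells in DMEM + 10% FBS, eight-point dilution series, 24 h exposure. Caspase-3/7 activation imaged by high-content imaging with CellEvent Caspase 3/7 Green. Bidirectional curve fitting against DMSO baseline.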

[7] = CCTE_Harrill_HTTr_Apoptosis_PRF_DMEM_6hr: (Pilot) CCTE's 6-hour Apoptosis Assessment for the High-Throughput Transcriptomics (HTTr) Platform, in MCF-7 cells cultured phenol red-free DMEM + 10% charcoal-stripped fetal bovine serum, Harrill Lab (AID 2283984)
In short: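 MCF-7 cells in phenol red-free DMEM + 10% charcoal-stripped FBS, eight-point dilution series, 6 h exposure. Caspase-3/7 activation imaged by high-content imaging with CellEvent Caspase 3/7 Green; bidirectional fit versus DMSO baseline.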

[8] = CCTE_Harrill_HTTr_Apoptosis_PRF_DMEM_12hr: (Pilot) CCTE's 12-hour Apoptosis Assessment for the High-Throughput Transcriptomics (HTTr) Platform, in MCF-7 cells cultured in phenol red-free DMEM + 10% charcoal-stripped fetal bovine serum, Harrill Lab (AID 2283985)
In short: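 MCF-7 cells in phenol red-free DMEM with 10% charcoal-stripped FBS, eight-point dilution series, 12 h exposure. Caspase-3/7 activation imaged by high content imaging with CellEvent Green reagent; bidirectional fit vs DMSO.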

[9] = CCTE_Harrill_HTTr_Apoptosis_PRF_DMEM_24hr: (Pilot) CCTE's 24-hour Apoptosis Assessment for the High-Throughput Transcriptomics (HTTr) Platform, in MCF-7 cells cultured in phenol red-free DMEM + 10% charcoal-stripped fetal bovine serum, Harrill Lab (AID 2283986)
In short: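 MCF-7 cells in phenol red-free DMEM with 10% charcoal-stripped FBS, exposed 24 h across an eight-point dilution series. Caspase-3/7 activation imaged with CellEvent Green by high content imaging; bidirectional fitting against DMSO.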

[10] = TOX21_TR_RXR_BLA_Antagonist_Followup_viability: Viability Assessment in the Tox21 Thyroid Hormone Receptor beta Retinoid X Receptor alpha (RXRa) Antagonism Beta-lactamase (BLA) Follow-Up Assay (AID 2283979; active means hit-call score of the fitted dose curve at least 0.9, where 1 is the maximum)
In short: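 Follow-up compounds (11 concentrations, triplicate) were incubated 16 h at 37C/5% CO2 with HEK293T RXRa-bla cells seeded at 2,500/well in charcoal-stripped-serum medium. ATP content by CellTiter-Glo luminescence gave viability; curves fitted in both directions against DMSO.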

Structure (SMILES)	outcome [1]	outcome [2]	outcome [3]	outcome [4]	outcome [5]	outcome [6]	outcome [7]	outcome [8]	outcome [9]	AC50 [10]
Cc1c(COC(=O)[C@@H]2[C@H](/C=C(\Cl)C(F)(F)F)C2(C)C)cccc1-c1ccccc1	inactive	inactive	inactive	inactive	inactive	inactive	inactive	inactive	inactive	–
C=CCOC(=O)C(C)(C)OC(=O)c1cc(-n2c(=O)cc(C(F)(F)F)n(C)c2=O)ccc1Cl	inactive	inactive	inactive	inactive	inactive	inactive	inactive	inactive	inactive	–
CC1(C)C(C=C(Cl)Cl)C1C(=O)OC(C#N)c1cccc(Oc2ccccc2)c1 (configuration not stated)	inactive	inactive	inactive	inactive	inactive	inactive	inactive	inactive	inactive	–
CO/N=C(/C1=NOCCO1)c1ccccc1Oc1ncnc(Oc2ccccc2Cl)c1F	–	–	–	–	–	–	–	–	–	52 µM (active)
CCOC(=O)C(C)OC(=O)c1cc(Oc2ccc(C(F)(F)F)cc2Cl)ccc1[N+](=O)[O-] (configuration not stated)	inactive	inactive	inactive	inactive	inactive	inactive	inactive	inactive	inactive	–
